Our source for the composite z-score and z-score values is PubChem BioAssay.

Molecules are shown by their SMILES. Activity calls are given as the source filed them.

Experiment [1] in a line: probe aLefty2 binding to arrayed compounds – biochemical, biotinylated probe, 635/667 nm fluorescence, primary screen (AID 1094).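 Further: score merges spot fluorescence near 667 nm with spot signal-to-noise ratio.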 Particulars: small-molecule microarray, higher = more signal.
The subject of experiment [2] is Noggin (protein binding on small-molecule microarray). As to the kind of experiment: small molecules binding Noggin protein – biochemical, 635/667 nm fluorescence, primary screen (AID 1095).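 Further: score merges 667 nm feature fluorescence with signal to noise over triplicate slides.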 To be noted: 635 nm fluorescence, higher = more signal.
Experiment [3] has as its target Neurogenic locus notch homolog protein 3 (Homo sapiens) (UniProt Q9UM47). As to the kind of experiment: small molecules binding NOTCH3 protein – biochemical, 635/667 nm fluorescence, primary screen (AID 1096). To be noted: small-molecule microarray, 635 nm fluorescence, higher = more signal.
Experiment [4] is described as follows: probe aEGFR binding to arrayed compounds – biochemical, biotinylated probe, 635/667 nm fluorescence, primary screen (AID 1097).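 Further: probe is a biotinylated anti-EGFR antibody binding compounds printed on slides; score combines fluorescence near 667 nm and signal to noise of each spot.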 Particulars: small-molecule microarray, higher = more signal.
For experiment [5], the system named is Plasmodium falciparum Sir2 (PF13_0152, Sir2A). As to the kind of experiment: Plasmodium falciparum Sir2A binding compounds – biochemical, small-molecule microarray, 635 nm fluorescence, primary screen (AID 1098).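 Further: score merges spot fluorescence intensity with its signal-to-noise ratio.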 To be noted: fluorescence 635 nm, higher = more signal.
Experiment [6] is described as follows: probe aDKK1 binding to arrayed compounds – biochemical, biotinylated probe, 635/667 nm fluorescence, primary screen (AID 1099).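 Further: score merges 667nm spot fluorescence with signal to noise across triplicate slides.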 Particulars: small-molecule microarray, higher = more signal.
Experiment [7] in a line: probe aCHRDL2 binding to arrayed compounds – biochemical, biotinylated probe, 635/667 nm fluorescence, primary screen (AID 1100). To be noted: small-molecule microarray, higher = more signal.
The nature of experiment [8]: change in splice reporter luminescence, either direction, cell-based, HEK293, spliceosome inhibition project, primary screen (AID 1101).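 Further: HEK293 cells carrying a splicing-competent luciferase reporter gene; test concentration not given here.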 Particulars: HEK293 splicing luciferase reporter, 24 h, higher = more signal, called active from +8 up or from −8 down. (A reporter such as luciferase makes a cellular process visible.)
Experiment [9] addresses Fibroblast growth factor 10 (Homo sapiens) (UniProt O15520). As to the kind of experiment: compounds binding fibroblast growth factor 10 – biochemical, small-molecule microarray, 635 nm fluorescence, primary screen (AID 1102). Particulars: FGF10 binding, fluorescence 635 nm, higher = more signal.
In experiment [10] the test system is glycogen synthase kinase-3 (GSK3A per assay name; protocol says GSK3B). Description: compounds binding glycogen synthase kinase-3 – biochemical, small-molecule microarray, 635 nm fluorescence, GSK3A, primary screen (AID 1103). Further: the record names both GSK3A and GSK3B. Particulars: fluorescence 635 nm, higher = more signal.
Experiment [11] concerns the target Epidermal growth factor receptor (Homo sapiens) (UniProt P00533). As to the kind of experiment: compounds binding epidermal growth factor receptor – biochemical, small-molecule microarray, 635 nm fluorescence, primary screen (AID 1104).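 Further: score merges 667 nm emission intensity with spot signal to noise over triplicate slides.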 Particulars: EGFR binding, higher = more signal.
The target in experiment [12] is Follistatin-related protein 3 (Homo sapiens) (UniProt O95633). As to the kind of experiment: compounds binding follistatin-related protein 3 – biochemical, small-molecule microarray, 635 nm fluorescence, primary screen (AID 1105).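 Further: score merges emission near 667 nm and signal to noise per printed spot across three slides.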 Particulars: FSTL3 binding, higher = more signal.
Follistatin-related protein 3 (Homo sapiens), sequence (O95633 whole entry, looked up): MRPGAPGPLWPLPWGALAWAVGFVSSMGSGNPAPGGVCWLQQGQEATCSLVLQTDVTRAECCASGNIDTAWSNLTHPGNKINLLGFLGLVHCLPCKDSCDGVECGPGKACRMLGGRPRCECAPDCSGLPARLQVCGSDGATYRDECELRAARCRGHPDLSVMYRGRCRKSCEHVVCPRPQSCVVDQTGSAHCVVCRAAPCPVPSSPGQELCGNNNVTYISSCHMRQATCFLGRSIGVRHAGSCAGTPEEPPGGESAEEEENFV
For experiment [13], the target named is Dickkopf-related protein 1 (Homo sapiens) (UniProt O94907). As to the kind of experiment: small molecules binding DKK1 protein – biochemical, small-molecule microarray, 635 nm fluorescence scan, primary screen (AID 1106).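 Further: score merges emission near 667 nm with signal to noise over three replicate slides.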 To be noted: higher = more signal.
Dickkopf-related protein 1 (Homo sapiens), sequence (O94907 whole entry, looked up): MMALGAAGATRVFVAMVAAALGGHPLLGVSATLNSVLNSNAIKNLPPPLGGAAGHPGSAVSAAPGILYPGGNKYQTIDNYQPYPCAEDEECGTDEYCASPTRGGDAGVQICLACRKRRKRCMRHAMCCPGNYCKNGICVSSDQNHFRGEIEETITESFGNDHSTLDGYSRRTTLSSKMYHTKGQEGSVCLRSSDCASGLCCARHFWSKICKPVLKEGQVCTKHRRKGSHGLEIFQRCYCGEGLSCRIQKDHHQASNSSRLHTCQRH
The test system of experiment [14] is Inhibin beta A chain (activin A). Description: small molecules binding activin A – biochemical, small-molecule microarray, 635 nm fluorescence scan, primary screen (AID 1107).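 Further: mouse activin A protein probed at 4.33 µg/mL on printed slides; score merges bound-protein fluorescence near 667 nm with spot signal-to-noise.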 Particulars: INHBA, higher = more signal.
Experiment [15] deals with Human papillomavirus type 1a protein E7 (residues 44-93). Description: small molecules binding HPV E7 44-93 – biochemical, small-molecule microarray, residues 44-93, 635 nm fluorescence, primary screen (AID 1108).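 Further: E7 fragment applied at 1 µg/mL in TBST for 1 h at 4 C; score combines spot fluorescence with its signal to noise ratio.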 To be noted: fluorescence 635 nm, higher = more signal.
Experiment [16] is described as follows: hepatitis C replication reporter changes, two-sided – Huh7 cells, luciferase reporter, HCV replication inhibitor project, primary screen (AID 1109).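 Further: huh7 hepatoma cells harbouring a luciferase neomycin HCV replicon reporter; luciferase luminescence as measure of HCV replicon replication; test concentration not given here.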 Particulars: Huh7 HCV replicon luciferase reporter, 48 h; higher = more signal.
For experiment [17], the target named is Left-right determination factor 2 (Homo sapiens) (UniProt O00292). As to the kind of experiment: small molecules binding LEFTY2 protein – biochemical, small-molecule microarray, 635 nm fluorescence scan, primary screen (AID 1110). Particulars: higher = more signal.
Left-right determination factor 2 (Homo sapiens), sequence (O00292 whole entry, looked up): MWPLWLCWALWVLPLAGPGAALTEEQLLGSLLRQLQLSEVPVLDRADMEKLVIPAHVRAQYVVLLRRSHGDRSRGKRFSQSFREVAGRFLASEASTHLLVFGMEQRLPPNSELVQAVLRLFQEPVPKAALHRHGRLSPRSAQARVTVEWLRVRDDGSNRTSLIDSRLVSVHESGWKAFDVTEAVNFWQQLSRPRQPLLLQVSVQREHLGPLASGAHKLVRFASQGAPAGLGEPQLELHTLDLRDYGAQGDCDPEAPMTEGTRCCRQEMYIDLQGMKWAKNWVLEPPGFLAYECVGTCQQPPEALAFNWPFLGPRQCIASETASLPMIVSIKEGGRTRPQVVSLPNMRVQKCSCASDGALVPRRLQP
Experiment [18] concerns the target Calmodulin-1 (Homo sapiens) (UniProt P0DP23). Description: small molecules binding calmodulin-1 with EGTA – biochemical, small-molecule microarray, Cy5-labelled CALM1, profiling panel (AID 1111).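 Further: labelled calmodulin applied in Tris saline Tween buffer holding calcium plus EGTA and DTT.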 To be noted: Cy5-CALM1 binding fluorescence, higher = more signal.
Experiment [19] shares this target. Description: small molecules binding Ca-loaded calmodulin-1 – biochemical, small-molecule microarray, Cy5-labelled CALM1, plus calcium, artefact control for SMM control-protein annotation, profiling panel (AID 1112).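 Further: score merges spot fluorescence with signal to noise from triplicate slides.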 Particulars: Cy5-CALM1 binding fluorescence, higher = more signal.
Experiment [20] is described as follows: probe aWnt5a binding to arrayed compounds – biochemical, biotinylated probe, 635/667 nm fluorescence, primary screen (AID 1113).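 Further: score merges 667 nm fluorescence intensity with signal-to-noise per printed feature.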 To be noted: small-molecule microarray, higher = more signal.

Epidermal growth factor receptor (Homo sapiens), sequence (P00533 whole entry, looked up): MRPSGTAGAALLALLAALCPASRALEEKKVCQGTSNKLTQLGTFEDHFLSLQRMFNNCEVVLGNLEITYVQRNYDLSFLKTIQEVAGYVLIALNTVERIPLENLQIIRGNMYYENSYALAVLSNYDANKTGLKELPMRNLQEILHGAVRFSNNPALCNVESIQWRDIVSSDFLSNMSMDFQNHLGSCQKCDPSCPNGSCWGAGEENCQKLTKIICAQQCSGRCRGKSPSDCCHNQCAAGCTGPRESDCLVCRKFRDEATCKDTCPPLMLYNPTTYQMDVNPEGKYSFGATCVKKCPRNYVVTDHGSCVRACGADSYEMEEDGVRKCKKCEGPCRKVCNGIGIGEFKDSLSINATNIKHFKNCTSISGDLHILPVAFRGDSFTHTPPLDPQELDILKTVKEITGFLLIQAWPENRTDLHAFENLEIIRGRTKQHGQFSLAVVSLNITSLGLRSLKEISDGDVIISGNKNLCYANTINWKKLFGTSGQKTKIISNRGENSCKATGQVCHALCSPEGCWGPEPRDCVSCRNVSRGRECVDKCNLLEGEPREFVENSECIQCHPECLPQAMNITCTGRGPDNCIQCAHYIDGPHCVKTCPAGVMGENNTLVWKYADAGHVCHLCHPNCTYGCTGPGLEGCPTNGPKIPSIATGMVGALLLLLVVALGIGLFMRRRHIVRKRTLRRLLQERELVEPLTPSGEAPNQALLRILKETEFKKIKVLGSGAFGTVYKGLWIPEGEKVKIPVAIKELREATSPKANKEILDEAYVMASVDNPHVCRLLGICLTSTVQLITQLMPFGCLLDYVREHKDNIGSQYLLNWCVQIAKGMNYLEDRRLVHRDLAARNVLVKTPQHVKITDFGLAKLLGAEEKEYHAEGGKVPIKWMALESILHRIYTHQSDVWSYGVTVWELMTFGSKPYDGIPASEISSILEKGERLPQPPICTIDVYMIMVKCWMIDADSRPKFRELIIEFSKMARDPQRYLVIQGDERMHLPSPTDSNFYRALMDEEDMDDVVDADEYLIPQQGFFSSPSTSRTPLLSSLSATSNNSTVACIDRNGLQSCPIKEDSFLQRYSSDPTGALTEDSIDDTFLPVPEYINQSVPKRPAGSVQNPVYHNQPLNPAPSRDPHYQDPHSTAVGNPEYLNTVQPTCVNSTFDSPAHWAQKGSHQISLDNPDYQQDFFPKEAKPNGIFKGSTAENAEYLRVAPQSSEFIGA
Neurogenic locus notch homolog protein 3 (Homo sapiens), sequence (Q9UM47 whole entry, looked up): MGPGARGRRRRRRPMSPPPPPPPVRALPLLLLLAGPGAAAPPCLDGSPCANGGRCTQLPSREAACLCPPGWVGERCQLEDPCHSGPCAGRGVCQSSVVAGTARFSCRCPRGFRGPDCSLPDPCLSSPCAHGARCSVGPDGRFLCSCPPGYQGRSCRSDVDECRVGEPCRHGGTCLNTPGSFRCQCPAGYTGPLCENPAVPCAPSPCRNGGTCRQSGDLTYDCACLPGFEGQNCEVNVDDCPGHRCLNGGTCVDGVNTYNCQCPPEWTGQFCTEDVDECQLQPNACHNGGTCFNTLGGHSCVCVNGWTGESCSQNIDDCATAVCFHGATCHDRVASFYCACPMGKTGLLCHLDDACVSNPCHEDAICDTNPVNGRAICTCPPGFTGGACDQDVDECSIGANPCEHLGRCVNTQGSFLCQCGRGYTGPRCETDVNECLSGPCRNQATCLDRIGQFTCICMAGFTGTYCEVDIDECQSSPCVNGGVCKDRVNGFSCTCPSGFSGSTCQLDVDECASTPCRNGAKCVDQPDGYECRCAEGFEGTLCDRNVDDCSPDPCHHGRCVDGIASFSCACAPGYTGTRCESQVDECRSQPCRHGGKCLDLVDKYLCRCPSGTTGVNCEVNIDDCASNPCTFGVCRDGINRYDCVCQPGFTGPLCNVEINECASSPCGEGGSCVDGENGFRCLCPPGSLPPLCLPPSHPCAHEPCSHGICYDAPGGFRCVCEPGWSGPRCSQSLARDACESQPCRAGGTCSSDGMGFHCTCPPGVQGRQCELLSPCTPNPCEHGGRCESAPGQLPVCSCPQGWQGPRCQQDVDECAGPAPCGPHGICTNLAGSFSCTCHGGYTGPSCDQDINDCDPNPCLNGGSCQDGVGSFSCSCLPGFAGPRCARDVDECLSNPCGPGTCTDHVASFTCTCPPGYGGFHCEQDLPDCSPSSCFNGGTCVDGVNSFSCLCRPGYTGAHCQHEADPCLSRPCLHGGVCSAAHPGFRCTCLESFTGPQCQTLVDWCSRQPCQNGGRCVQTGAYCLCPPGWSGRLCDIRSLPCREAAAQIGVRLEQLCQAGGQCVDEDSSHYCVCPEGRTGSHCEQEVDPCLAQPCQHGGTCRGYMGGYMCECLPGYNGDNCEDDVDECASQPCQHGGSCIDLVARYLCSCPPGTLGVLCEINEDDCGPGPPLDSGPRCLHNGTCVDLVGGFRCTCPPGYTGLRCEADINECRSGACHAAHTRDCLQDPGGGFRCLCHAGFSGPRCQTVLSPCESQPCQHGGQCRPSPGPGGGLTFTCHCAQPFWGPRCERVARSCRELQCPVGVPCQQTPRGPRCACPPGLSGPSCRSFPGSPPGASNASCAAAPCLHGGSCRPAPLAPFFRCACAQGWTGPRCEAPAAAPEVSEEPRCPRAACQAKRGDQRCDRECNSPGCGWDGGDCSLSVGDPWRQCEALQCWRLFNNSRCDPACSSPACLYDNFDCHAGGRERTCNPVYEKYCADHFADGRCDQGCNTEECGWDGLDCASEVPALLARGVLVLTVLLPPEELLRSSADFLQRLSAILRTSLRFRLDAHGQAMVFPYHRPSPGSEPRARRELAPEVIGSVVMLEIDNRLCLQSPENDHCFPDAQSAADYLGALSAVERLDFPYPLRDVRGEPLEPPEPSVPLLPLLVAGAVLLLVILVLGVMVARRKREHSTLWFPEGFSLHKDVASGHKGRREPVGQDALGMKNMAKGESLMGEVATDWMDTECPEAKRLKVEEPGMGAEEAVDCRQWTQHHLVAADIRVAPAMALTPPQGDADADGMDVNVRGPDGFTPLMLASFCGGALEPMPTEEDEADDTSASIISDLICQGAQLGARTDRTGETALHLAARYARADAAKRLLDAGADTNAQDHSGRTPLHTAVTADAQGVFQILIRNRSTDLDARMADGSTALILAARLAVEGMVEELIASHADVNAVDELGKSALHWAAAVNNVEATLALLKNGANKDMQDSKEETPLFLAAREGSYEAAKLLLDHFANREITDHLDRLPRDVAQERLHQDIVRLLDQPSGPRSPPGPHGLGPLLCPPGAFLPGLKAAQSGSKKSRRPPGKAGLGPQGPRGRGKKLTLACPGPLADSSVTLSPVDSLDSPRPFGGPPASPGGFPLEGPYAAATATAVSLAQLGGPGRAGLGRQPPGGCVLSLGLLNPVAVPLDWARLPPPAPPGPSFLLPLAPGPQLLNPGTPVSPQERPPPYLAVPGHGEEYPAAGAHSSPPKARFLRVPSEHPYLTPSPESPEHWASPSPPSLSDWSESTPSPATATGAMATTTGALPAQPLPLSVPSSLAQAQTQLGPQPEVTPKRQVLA
Fibroblast growth factor 10 (Homo sapiens), sequence (O15520 whole entry, looked up): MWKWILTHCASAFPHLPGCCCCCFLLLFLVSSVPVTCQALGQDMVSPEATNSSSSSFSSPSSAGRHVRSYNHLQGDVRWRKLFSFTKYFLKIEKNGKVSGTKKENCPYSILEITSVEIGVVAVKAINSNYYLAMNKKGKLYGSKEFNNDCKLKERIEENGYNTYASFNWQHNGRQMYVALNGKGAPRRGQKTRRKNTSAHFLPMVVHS

For the compound `CCOC(=O)C[C@H]1[C@H](OC(=O)c2cc3ccccc3oc2=O)[C@@H](NC(=O)c2ccccc2)c2cc(OCCCO)ccc2N1C(=O)Cc1ccc(OC)cc1`, the composite z-score was -0.0069 in [1]; 0.908 in experiment [2]; 0.665 in experiment [3]; -0.113 in experiment [4]; 0.575 in [5]; 0.33 in [6]. Besides, the composite z-score was -0.194 in [7]; 0.905 in [9]; 0.714 in experiment [10]; 0.433 in experiment [11]; 0.909 in experiment [12]; 0.511 in [13]. In addition, the composite z-score in [14] was 0.506; in experiment [15], 0.378; in experiment [17] it was 0.357; in experiment [18] it was 0.163; in experiment [19], -0.422; in [20], -0.182. The z-score is -1.78 (inactive) in [8] and -0.824 in [16].
On to `COc1ccc([Si](C)(C)[C@H]2[C@H](CC(=O)N3Cc4ccccc4C[C@H]3CO)O[C@@]3(C(=O)N(Cc4cccc(N5C(=O)COc6ccccc65)c4)c4ccccc43)[C@@H]2C)cc1`, for which the composite z-score in experiment [1] was -0.116; in [2] it was 1.56; in experiment [3] it was 1.11; in experiment [4], -0.0192; in [5], 1.18; in experiment [6] it was -0.225. The composite z-score in experiment [7] is -0.261; in [9], 0.818; in experiment [10], 0.52; in [11], 1.13; in experiment [12], 1.26; in experiment [13], 1.12. Besides, the composite z-score in experiment [14] is 1.23; in experiment [15] it was 0.354; in [17] it was 0.818; in experiment [18], 0.191; in experiment [19] it was -0.185; in [20], 0.0094. The values for the z-score in experiment [8] and in [16] were -1.72 (inactive) and -3.73, respectively.
`CC(C)[C@@H](C(=O)O)n1cc(-c2ccccn2)nn1`: the composite z-score was -0.378 in experiment [1]; 0.332 in [2]; 0.309 in experiment [3]; -0.0508 in experiment [4]; -0.0369 in experiment [5]; 0.98 in experiment [6]. Also, the composite z-score in experiment [7] turned out to be 0.33; in experiment [9], 0.0739; in experiment [10], 0.428; in [11], 0.278; in [12] it was 0.0231; in [13], 0.418. In addition, the composite z-score is 0.805 in [14]; 0.465 in [15]; 0.249 in experiment [17]; 0.51 in experiment [18]; 0.556 in [19]; -0.0216 in experiment [20]. The z-score is -0.015 (inactive) in [8] and -0.187 in [16].
On to `CC(C)C(CO)N1C(=O)[C@@H]2C3C(=O)OCCC/C=C\[C@H]3OC23C=CCN(C(C)C)C(=O)[C@@H]13` (stereo not given in full), for which the composite z-score was 0.727 in [1]; -0.868 in [2]; -0.134 in [3]; -0.188 in experiment [4]; 1.86 in experiment [5]; -0.191 in [6]. In addition, the composite z-score in experiment [7] is 0.481; in [9] it was -0.547; in experiment [10], -0.875; in experiment [11] it was -1.2; in experiment [12] it was -0.826; in [13] it was -0.868. For the same compound, the composite z-score in experiment [14] was 0.968; in [15] it was -0.359; in experiment [17] it was -0.73; in experiment [18], -0.467; in [19], -0.14; in experiment [20], -0.221. In addition, the z-score in experiment [8] was -0.895 (inactive); in experiment [16] it was -0.069.
As to `CCCC[C@@H](O)C1=C(C)C[C@H]2C(=O)N(C)C(=O)[C@H]2[C@H]1CO`, the composite z-score was -0.328 in experiment [1]; 1.09 in experiment [2]; 0.352 in [3]; -0.21 in [4]; 1.42 in [5]; -0.372 in experiment [6]. Besides, the composite z-score in experiment [7] was -0.493; in experiment [9], 0.755; in experiment [10], 0.349; in experiment [11] it was 0.269; in [12], 0.229; in [13] it was 0.3. Besides, the composite z-score is -0.301 in experiment [14]; 0.276 in experiment [15]; 0.322 in experiment [17]; -0.409 in experiment [18]; -0.471 in [19]; -0.0944 in experiment [20]. For the same compound, the results for the z-score in experiment [8] and in [16] were -0.72 (inactive) and 0.739, respectively.
Consider `C=C(COC)C(=O)CC[C@H](OC(=O)c1ccccc1-c1ccccc1C(=O)O)c1ccccc1OCCO`, for which the composite z-score in experiment [1] is -0.235; in experiment [2], 0.877; in experiment [3], 0.385; in experiment [4], -0.155; in [5], 1.52; in experiment [6] it was -0.227. Moreover, the composite z-score in [7] was -0.053; in experiment [9] it was 0.595; in [10] it was 0.264; in [11] it was -0.124; in experiment [12] it was 0.159; in experiment [13], 0.307. In addition, the composite z-score in experiment [14] was 1.1; in experiment [15], -0.15; in experiment [17], 0.273; in experiment [18], 0.209; in experiment [19], -0.749; in [20] it was -0.118. Further, the z-score in experiment [8] was -0.51 (inactive); in experiment [16] it was -1.46.
Regarding `COC(=O)C1=CC(CCCO)=CC(C2CC2)N(Cc2cc3c(cc2Br)OCO3)C=C1C(=O)OC` (stereo not given), the composite z-score was 0.392 in experiment [1]; -0.705 in [2]; 0.647 in [3]; 0.0821 in experiment [4]; 1.57 in experiment [5]; 1.03 in experiment [6]. The composite z-score in experiment [7] was 1.14; in experiment [9], 0.0344; in experiment [10] it was 0.194; in experiment [11], -0.482; in [12], 0.0154; in [13], 0.47. In addition, the composite z-score in [14] is 0.945; in experiment [15], 1.36; in experiment [17], -0.998; in [18], 2.27; in experiment [19], 0.67; in experiment [20] it was -0.0269. For the same compound, the z-score in [8] was -0.575 (inactive); in [16], -0.164.
On to `Cc1ccc(N2C(=O)c3ccccc3[C@](C)(C(=O)NC3CC3)[C@@H]2c2ccc(CO)cc2)nc1`, for which the composite z-score in experiment [1] is 0.149; in experiment [2] it was 0.381; in experiment [3], -0.591; in experiment [4], -0.0564; in [5], -0.168; in experiment [6], 0.931. For the same compound, the composite z-score in experiment [7] is 0.541; in [9], -0.0779; in experiment [10], -0.0639; in [11] it was -0.0541; in [12] it was 0.44; in experiment [13], 0.272. For the same compound, the composite z-score in experiment [14] is 1.13; in experiment [15], -1.22; in experiment [17] it was 0.129; in experiment [18], -2.49; in experiment [19], -0.231; in experiment [20], -0.0792. Besides, the z-score in [8] was 0.466 (inactive); in [16] it was 0.344.
